Reference: ChEMBL document CHEMBL3988442, “University of Dundee, Small-Polar-MMV Screening Library” (2021)
About 13,000 (27%) of roughly 48,000 compounds showed an effect of 50% or more. Some of the results follow.

tested on: Wolbachia pipientis; assay: Anti-Wolbachia Cell-Based Screen; assay type: functional; set-up: scale not given: in the data most compounds retested in dose-response had high values; conditions: 5 µM

SMILES	Percent Effect [%]
Cc1cc(C)n(CC2CCCN2C(=O)c2ccc(C(N)=O)cn2)n1 (stereo not given)	-1.212
CC(=O)c1c[nH]c(C(=O)N2CCN(C(C(N)=O)c3ccccc3)CC2)c1 (stereo not given)	-4.109
Cc1ccc(C(=O)N2CCC3(CC(N(C)c4ccncn4)C3)C2)cn1 (stereo not given)	100.9
COCC1CC2(CCN(Cc3nccs3)CC2)CN1Cc1ccccn1.O=C(O)C(F)(F)F.O=C(O)C(F)(F)F.O=C(O)C(F)(F)F (stereo not given)	106.7
CCn1nc(C)c2nc(C(C)C)nc(NCCCO)c21	5.791
O=C1NCC2(CCN(C(=O)c3ccc4c(c3)CCCO4)CC2)O1	9.067
COCC(=O)N(Cc1cccnc1)CC1CCN(C2CCCC2)CC1	-6.321
CN(Cc1ccc(Cl)s1)C(=O)NCCC(=O)N1CCCCCC1	-2.265
O=C(Cn1ccnc1)N1CCC(n2cc(-c3cccc(Cl)c3)nn2)CC1	2.937
CCSCC(C)NCc1nn(C)c2ccc(C)cc12 (stereo not given)	-30.17
O=S(=O)(CC1CCOCC1)NCc1ncc(-c2ccccc2)o1	-9.674
CC(C)NC(=O)CSc1nc2c(cnn2CCO)c(=O)[nH]1	147.9
Cc1nc(CN(C)C2CCN(Cc3ccc(C(N)=O)cc3)C2)no1 (stereo not given)	137.1
CO[C@@H]1CCC[C@@H](NC(=O)C(C)(C)c2cccc(F)c2)[C@H]1O	116.6
CNC(=O)CSc1cnn(CC(=O)Nc2cccc(Cl)c2C)c(=O)c1Cl	-42.51
COCc1cc(NCc2cccnc2Oc2ccc(C)nc2)ncn1	-2.689
CC1(C)CNC(=O)CN(C(=O)COc2ccccc2)C1	99.32
Cc1nc2c(c(N3CCC(CN4CCCC4=O)CC3)n1)CCNCC2	-1.611
CN1CCCC1CNC(=O)CCCOc1ccc(F)cc1 (stereo not given)	-3.981
CC(C)NC(=O)[C@@H]1CCO[C@@H]2CCN(c3ncccn3)C[C@H]21	-20.97
Cn1cnnc1S(=O)(=O)C1CCN(C(=O)c2ccsc2)CC1	-15.33
CCOC(=O)CCCNC(=O)CN1CCN(c2ncccn2)CC1	-1.703
CCN1C(=O)CCCC12CCCN(C(=O)c1ccsc1)C2 (stereo not given)	0.7078
Cc1ccc(S(N)(=O)=O)cc1C(=O)NC1CCN(C2CC2)CC1	102.7
Cc1cccc(CN2CCc3ncnc(N4CCCC4)c3CC2)n1.O=C(O)C(F)(F)F	88.17
O=C(NCCNc1cnccn1)NCC1CCS(=O)(=O)C1 (stereo not given)	-2.4
CC(NCCCn1ccnc1)c1ccc(N2CCCS2(=O)=O)cc1 (stereo not given)	-4.666

SMILES	Percent Effect [%]
CC(Cc1ccco1)NC(=O)Nc1cnn(CC(N)=O)c1 (stereo not given)	6.71
Cc1cccc2c(CCNC(=O)[C@H](N)c3ccccc3)c[nH]c12	-3.898
Cc1noc(C)c1S(=O)(=O)N(CC(N)=O)CC(C)C	2.709
CCN(CC)S(=O)(=O)N1CCCC(c2nccn2Cc2cccnc2)C1 (stereo not given)	-1.362
CN(c1ccncn1)C1CC2(CCN(C(=O)c3cccn3C)C2)C1 (stereo not given)	100.1
Cc1nc(C)n(CC2CN(Cc3cccc(C#N)c3)CCO2)n1 (stereo not given)	2.978
COc1ccccc1N1CCC(CNCc2c(C)nn(C)c2OC)C1 (stereo not given)	-29.19
CN(c1ccc(C#N)cn1)C1CCCN(Cc2noc(C3CC3)n2)C1 (stereo not given)	3.102
CC(CNC(=O)c1cnc[nH]1)Oc1ccc(Cl)cc1 (stereo not given)	110.7
N#Cc1ccc(OC2CCN(C(=O)c3ccc(Br)o3)CC2)nc1	22.17
CCN1CCO[C@@H]2CN(C(=O)c3ccc4[nH]ccc4c3)CC[C@@H]2C1.O=C(O)C(F)(F)F	-16
COC(=O)COc1c(F)cc(Br)cc1C(C)=O	110.5
Cc1n[nH]c(C)c1CCC(=O)N(C)Cc1cn[nH]c1-c1ccc(F)cc1	62.4
COC(=O)N1CC[C@@]2(O)CCCC[C@H]2[C@@H]1c1ccc2c(c1)OCO2	122.6
Cc1nc(CN(C)C2CCCN(c3cccnn3)C2)no1 (stereo not given)	-8.023
CCn1cnnc1C1CCN(C(=O)c2cc(C)n(CC)c2C)CC1	80.75
CCOc1ccc(CC(CNC(=O)c2ccoc2)C(N)=O)cc1 (stereo not given)	0.9555
COc1cc(CNC(=O)NCc2c(C)cc(C)[nH]c2=O)ccc1C	1.509
Cc1nc(CN2CCCC(NCc3csc(C(C)(C)C)n3)C2)no1 (stereo not given)	82.03
Cc1nc2cc(C(=O)N3CCn4c(nnc4C4CC4)C3)ccc2s1	86.87
O=C1COc2ccccc2N1CCCn1cnnn1	-11.05
Cc1ccc(N2C[C@H](C)[C@]3(CCN(c4cccnc4)C3=O)C2)nn1.O=C(O)C(F)(F)F.O=C(O)C(F)(F)F	82.56
CC1CN(Cc2ccccc2)CCCN1CCCS(C)(=O)=O (stereo not given)	-4.156
CC(C)COCCC(=O)Nc1cc(-n2nnnc2C2CC2)ccc1F	3.649
O=C(O)C(F)(F)F.O=C(O)C(F)(F)F.c1cncc(-c2ncnc3c2CCN(Cc2cccs2)CC3)c1	89.28
CC(C)N(Cc1nccn1C)C(=O)c1cc(Cl)c[nH]c1=O	-15.2
CCc1noc(C)c1C(=O)NCc1cc[nH]n1	-9.348

SMILES	Percent Effect [%]
COCCCN(Cc1cnc(-c2cccs2)nc1)C1CCN(C)CC1	117
CC(c1nc(C2CC2)no1)N1CCC(NS(=O)(=O)c2cccs2)CC1 (stereo not given)	7.931
O=S(=O)(C1CC1)N1CCn2c(Cn3cccn3)cnc2C1	7.108
Cc1cc(C)n(CCCN(C)C(=O)[C@H]2CCCO2)n1	-6.91
CC(C)(C)OC(=O)NCC(=O)NCc1ccc(Cl)s1	16.63
O=C(CCS(=O)(=O)C1CCCC1)N1CCC(O)(C(F)(F)F)C1 (stereo not given)	-5.456
Cc1cccc(N2CCC3(CCN(Cc4ccccn4)CC3)CC2)n1.O=C(O)C(F)(F)F.O=C(O)C(F)(F)F	8.022
COc1ccc(NC(=O)Cn2nc(C)c(C)cc2=O)cc1OC	-16.79
Cc1n[nH]c(C)c1NC(=O)CN1CCCC(CNC(=O)C(C)(C)C)C1 (stereo not given)	3.245
N#Cc1ccc(SCCC(=O)N(Cc2cccnc2)C2CC2)cc1	-7.889
C=C(C)CN(CC)C(=O)c1cc(C)ccc1NS(C)(=O)=O	12.91
CC(CN1CCOCC1)N(Cc1ccccc1)Cc1ccncc1 (stereo not given)	4.516
Cc1ccc2c(C)c(C(=O)NCCc3csc(N)n3)oc2c1	32.42
CC[C@@H](NC(C)=O)C(=O)NCc1cccnc1Oc1ccccc1OC	5.567
CCC1C=CCN1C(=O)c1cc(COc2ccccc2OC)[nH]n1 (stereo not given)	105.4
Cn1cc(C(C)(O)CNC(=O)c2ccc(Br)s2)cn1 (stereo not given)	0.7525
Cc1noc(C(C)C)c1C(=O)NCC(c1cccc(F)c1)N(C)C (stereo not given)	-3.913
O=C(C[S+]([O-])Cc1c(F)cccc1Cl)N1CCc2sccc2C1 (stereo not given)	13.7
Cc1c(C2c3nc[nH]c3CCN2CCOCc2ccccc2)cnn1C (stereo not given)	5.205
CC(=O)NCCNC(=O)c1sc(-c2ccc(C)cc2C)nc1C	-3.584
Cc1nc(C(C)C)sc1C(=O)N1CCN(C2CCSCC2)CC1	90.05
Cc1csc(CNC(=O)NC2CCCN(S(C)(=O)=O)C2)n1 (stereo not given)	-1.577
Cc1cccc(N2CCN(C(=O)CN3CCC(C(N)=O)CC3)CC2)c1	3.313
Cc1nnsc1CN1C[C@H]2CC[C@@H]1CN(Cc1ccc(F)cc1)C2	24.86
Cc1cc(C)c(CCNC(=O)NCCCC(N)=O)c(C)c1	-1.921
CN(CCO)Cc1nnc(C2CCN(C(=O)c3cc[nH]c3)CC2)n1C	-143.4
CNC(=O)CN1CCN(C(=O)Nc2ccc(Cl)cc2F)CC1	0.4531

SMILES	Percent Effect [%]
O=C(c1cccc(CN2CCCC2)c1)N1CCCC(n2cncn2)C1 (stereo not given)	-4.839
CC(C)C(=O)N1CCN(C(=O)CCc2nnc(-c3ccccc3)o2)CC1	-5.371
Cc1nnc(NC(=O)NC(C)Cn2cccn2)s1 (stereo not given)	98.41
CCn1cnnc1CNC(=O)N(C)Cc1ccccc1OC	-13.71
CC(=O)N1CCN(C(=O)c2c(Cl)c3ccccc3n2C)CC1	8.743
O=C(O)C(F)(F)F.O=C(c1ccsc1)N1CCc2c(COCC3CC3)cncc2C1	-5.644
O=C(NCCn1ccnc1)C1(c2ccc3c(c2)OCCO3)CCCC1	33.12
Cc1ccc2[nH]c(CN(C)c3cc(CCN)nc(C)n3)nc2c1	1.379
CC(CS(C)(=O)=O)N(C(=O)CCc1ccsc1)C1CC1 (stereo not given)	-7.747
COCC(=O)N1CCc2nc(NC(C)C)nc(NC(C)C)c2CC1	95.04
CN(C)CCN(Cc1ccc(Cl)cc1)C(=O)c1cc[nH]n1	3.118
COCCN1CCN(Cc2c(C)noc2C)Cc2ccc(C)nc21.O=C(O)C(F)(F)F.O=C(O)C(F)(F)F	-3.796
Cc1ncsc1CN1C[C@@H](O)[C@](O)(CNC(=O)c2ccccn2)C1	100.8
Cc1cccc(CN2CC[C@@H]3O[C@@H](C(=O)N4CCN(C)CC4)C[C@@H]32)n1	123
CN(c1ccc(CNC(=O)c2c[nH]c(=O)c(Cl)c2)cc1)C1CCCCC1	0.5041
O=C(O)c1ccc2c(CN3CCOCC3)c[nH]c2c1	6.765
O=C(Cn1c(=O)n(Cc2ccco2)c2ncccc21)NC1CCCC1	120
O=C(CN1CCCC1c1nc(-c2ccccc2)no1)N1CCOCC1 (stereo not given)	6.777
O=C(NCCc1nnc2n1CCCCC2)N1CCC2(CCOC2)C1 (stereo not given)	10.36
O=C(Cn1cncn1)NCC1CCN(Cc2ccccc2Cl)CC1	-9.372
CC(C)n1cc(CN(C)C[C@@H]2CCCN3CCCC[C@H]23)cn1	12.76
Cn1cc(C2CCCN2C(=O)c2cnc(-c3ccccn3)s2)cn1 (stereo not given)	99.88
O=C(C1CCCC1)N1CCC(c2ccnc(Nc3cnccn3)n2)C1 (stereo not given)	92.23
Cc1cccnc1N1CCN(C(=O)C(C)n2ccnc2C(C)C)CC1 (stereo not given)	-23.9
